In the supplement of paper PMC7156485 one finds cell number and H1.0 immunofluorescence intensity data, which are given here for 25 compounds.

Structures are written as SMILES. ± gives the standard deviation of the averaged measurements.

What all share (details): concentration: 10 µM; 24 h
Assay [1] has as its system HCC1569. Nature of the assay: cell number relative to DMSO (% of DMSO); higher = more cells (less growth inhibition / toxicity). Put shortly:
(§1)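 Treatment: HCC1569 and TDF cells, 800 per well in 384-well plates with RPMI and 10% FBS, were given compounds at 10 µM for 24 h at 37 °C, in triplicate. Readout: after 3.7% formaldehyde fixation, cells were stained with a rabbit anti-H1.0 antibody, an AlexaFluor 647 secondary and DAPI. Reported values are H1.0 nuclear intensity or cell number as percent of the plate control, taken as the median of replicates, with positional smoothing for HCC1569.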

Assay [2] deals with TDF. Described as above. Put shortly:
as §1

Assay [3] concerns TDF. The assay is described as follows: H1.0 immunofluorescence intensity relative to DMSO (% of DMSO); higher = stronger H1.0 induction, active = 120 or more. Put shortly: as §1
The subject of assay [4] is HCC1569. Nature of the assay: H1.0 immunofluorescence intensity relative to DMSO (% of DMSO); higher = stronger H1.0 induction, active = 140 or more. Put shortly:
as §1
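For H1.0 immunofluorescence intensity relative to DMSO in this document: TDF is a line of transformed human dermal fibroblasts of mesenchymal origin.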
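For cell number relative to DMSO in this document: TDF denotes transformed human dermal fibroblasts of mesenchymal origin.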

Turning to `CCn1cnc2c(Nc3cccc(Cl)c3)nc(NC3CCCCC3N)nc21` (stereo not given), the cell number worked out at 54 in the assay on HCC1569 [1] and 13.5 in the assay with TDF [2]. For the same compound, the H1.0 immunofluorescence intensity in the assay with TDF [3] is 141 (active); in the assay on HCC1569 [4], 134 (inactive).
As for `Br.C#CCOC(=O)C1=CCCN(C)C1` [Arecaidine propargyl ester hydrobromide], the cell number with HCC1569 [1] was found to be 100; in the assay on TDF [2], 98.1. The H1.0 immunofluorescence intensity was 93.1 (inactive) in the assay with TDF [3] and 92.2 (inactive) in the assay on HCC1569 [4].
Regarding `CCCCCCCCCCCCCCCCOCC(COP(=O)([O-])OCC[N+](C)(C)C)OC(C)=O` (stereo not given), the cell number amounted to 96 in the assay on HCC1569 [1] and 98.3 in the assay on TDF [2]. The figures for the H1.0 immunofluorescence intensity with TDF [3] and in the assay with HCC1569 [4] were 99.6 (inactive) and 102 (inactive), respectively.
Regarding `CN1CCC23CCCCC2C1Cc1ccc(O)cc13.O=C(O)C(O)C(O)C(=O)O` [Dextrorphan D-tartrate], the cell number in the assay on HCC1569 [1] was 103; with TDF [2], 105. For the same compound, the H1.0 immunofluorescence intensity in the assay with TDF [3] was 93.1 (inactive); in the assay with HCC1569 [4] it was 89.2 (inactive).
Taken in the same sequence, the figures for `Cc1cc(O)c2c(=O)c3c(O)cc(O)c4c5c(O)cc(O)c6c(=O)c7c(O)cc(C)c8c1c2c(c34)c(c78)c65` [Hypericin] were 103 ± 2.1, 100 ± 2.6, 96.3 (inactive) and 94.4 (inactive).
Take `CCCCCC=CCC=CCC=CCC=CCCCC(=O)NCCc1ccc(O)c(O)c1` [Arachidonyl dopamine]: the cell number with HCC1569 [1] turned out to be 87.9; with TDF [2], 91.8. Moreover, the results for the H1.0 immunofluorescence intensity with TDF [3] and in the assay on HCC1569 [4] were 94.9 (inactive) and 124 (inactive), respectively.
Regarding `CN1C2CCCC1CC(=O)C2.Cl`, the cell number amounted to 98.6 in the assay on HCC1569 [1] and 89.2 in the assay on TDF [2]. Moreover, the H1.0 immunofluorescence intensity in the assay on TDF [3] was 108 (inactive); with HCC1569 [4], 94.5 (inactive).
In the case of `O=S1(=O)N(CCN2CC=C(c3c[nH]c4cc(F)ccc34)CC2)c2cccc3c2N1CCC3`, the cell number was found to be 101 with HCC1569 [1] and 107 with TDF [2]. Also, the H1.0 immunofluorescence intensity in the assay with TDF [3] was 95.4 (inactive); with HCC1569 [4], 102 (inactive).
For `CS(=O)(=O)O.O.Oc1ccc2c3c1OC1c4oc5ccccc5c4CC4(O)C(C2)N(CC2CC2)CCC314` (stereo not given) [Naltriben methanesulfonate hydrate] the same measures were 98.9, 101, 92.8 (inactive) and 119 (inactive).
Regarding `CCCN1CCCC2Cc3nc(N)ncc3CC21.Cl.Cl` (stereo not given) [Quinelorane dihydrochloride], the cell number in the assay with HCC1569 [1] came to 99.7; in the assay with TDF [2] it was 113. Besides, the H1.0 immunofluorescence intensity with TDF [3] was 95 (inactive); in the assay on HCC1569 [4], 106 (inactive).
Taken in the same sequence, the figures for `CN(C)C1C(=O)C(C(N)=O)=C(O)C2(O)C(=O)C3=C(O)c4c(O)cccc4C(C)(O)C3CC12` (stereo not given) [Tetracycline] were 104, 109, 101 (inactive) and 95.2 (inactive).
`CC(N)C(O)c1ccccc1` (stereo not given) [Phenylpropanolamine]: the cell number was 102 in the assay with HCC1569 [1] and 94 in the assay on TDF [2]. The H1.0 immunofluorescence intensity in the assay on TDF [3] was 100 (inactive); with HCC1569 [4], 99.8 (inactive).
For `Cl.O=C(CCCN1CCC2(CC1)C(=O)NCN2c1ccccc1)c1ccc(F)cc1` [Spiperone hydrochloride] the same measures were 105, 87.3, 116 (inactive) and 99.6 (inactive).
As to `Cc1sc2ccccc2c1CC1=NCCN1.O=C(O)C(=O)O` [Benazoline oxalate], the cell number with HCC1569 [1] is 104; in the assay on TDF [2], 106. Further, the H1.0 immunofluorescence intensity is 92 (inactive) in the assay with TDF [3] and 81.1 (inactive) in the assay on HCC1569 [4].
With `Cc1sc2c(c1C)C(c1ccc(Cl)cc1)=N[C@@H](CC(N)=O)c1nnc(C)n1-2`, the cell number in the assay with HCC1569 [1] came out at 79.2; with TDF [2] it was 67.9. Moreover, the H1.0 immunofluorescence intensity in the assay on TDF [3] is 141 (active); with HCC1569 [4], 220 (active).
Regarding `CC1CN(C2CCC(C#N)(c3ccc(F)cc3)CC2)CCC1(C(=O)O)c1ccccc1.Cl` (stereo not given) [Levocabastine.HCl], the figures for the cell number in the assay on HCC1569 [1] and with TDF [2] were 102 and 103, respectively. For the same compound, the H1.0 immunofluorescence intensity was 102 (inactive) with TDF [3] and 115 (inactive) in the assay on HCC1569 [4].
For `CCC(C(N)=O)N1CCCC1=O` (stereo not given) [Levetiracetam], the cell number in the assay with HCC1569 [1] came out at 102; in the assay with TDF [2] it was 105. Besides, the results for the H1.0 immunofluorescence intensity in the assay on TDF [3] and with HCC1569 [4] were 95.2 (inactive) and 101 (inactive), respectively.
For `COc1cc2c(cc1OC)C(C)NCC2` (stereo not given) [Salsolodine] the same measures were 105, 97.2, 88.7 (inactive) and 86.3 (inactive).
In the case of `COC1=C(OC)C(=O)C(=C2C(C)=C(C(=O)O)NC(c3ccc4c(n3)C(=O)C(N)=C(OC)C4=O)=C2N)C=C1` [Streptonigrin], the cell number in the assay with HCC1569 [1] was determined as 41.2; in the assay on TDF [2], 5.53. In addition, the H1.0 immunofluorescence intensity was 171 (active) in the assay on TDF [3] and 128 (inactive) in the assay with HCC1569 [4].
Consider `CN(C)C(=O)Oc1cc(OC(=O)N(C)C)cc(C(O)CNC(C)(C)C)c1.Cl` (stereo not given), for which the cell number in the assay with HCC1569 [1] and in the assay with TDF [2] was 104 each time. Also, the H1.0 immunofluorescence intensity with TDF [3] was 91.4 (inactive); in the assay on HCC1569 [4], 101 (inactive).
As to `COc1ccc2c(c[n+](C)c3c4cc5c(cc4ccc23)OCO5)c1OC.[Cl-]` [Chelerythrine], the cell number in the assay with HCC1569 [1] amounted to 114; in the assay with TDF [2], 17.4. Further, the H1.0 immunofluorescence intensity in the assay with TDF [3] was 139 (active); in the assay on HCC1569 [4] it was 96.2 (inactive).
With `Br.NCc1cc(=O)[nH]o1` [Muscimol hydrobromide], the cell number with HCC1569 [1] stood at 103; in the assay with TDF [2] it was 119. The H1.0 immunofluorescence intensity was 89.5 (inactive) in the assay on TDF [3] and 91 (inactive) in the assay on HCC1569 [4].
For `CCN(CCCl)Cc1ccccc1Br.Cl` [DSP-4 hydrochloride], the values for the cell number with HCC1569 [1] and with TDF [2] were 98.7 and 103, respectively. Moreover, the H1.0 immunofluorescence intensity with TDF [3] is 92.8 (inactive); with HCC1569 [4], 92.4 (inactive).
Turning to `C=C1C2CC3(C1O)C1CC4C5(C)CCC(O)C4(C1N(CC)C5)C3CC2=O` (stereo not given) [Songorine], the cell number in the assay with HCC1569 [1] was 101; in the assay with TDF [2] it was 108. The H1.0 immunofluorescence intensity was 90 (inactive) with TDF [3] and 91.7 (inactive) in the assay with HCC1569 [4].
Take `C=CC1CN2CCC1CC2C(O)c1ccnc2ccccc12` (single isomer, unassigned; (-)) [(-)-Cinchonidine]: the figures for the cell number in the assay with HCC1569 [1] and with TDF [2] were 100 and 99.7, respectively. Besides, the H1.0 immunofluorescence intensity with TDF [3] was 101 (inactive); in the assay on HCC1569 [4] it was 100 (inactive).
